For 14 compounds, growth results are on record in PubChem BioAssay (NCI).

Holding throughout (assay): NCI-60 one-dose screen, 48 h (100 = growth as untreated, 0 = no growth, -100 = all killed)
What all share (conditions): 10 µM unless noted

For test [1], the system named is T-47D breast.
Test [2] concerns BT-549 breast.
Test [3] concerns MDA-MB-435 melanoma.
For test [4], the system named is SW-620 colon.
Test [5] relates to MCF7 breast.
In test [6] the test system is HCC-2998 colon.
For test [7], the system named is KM12 colon.
Test [8] concerns MDA-MB-468 breast.
The subject of test [9] is HCT-116 colon.

SMILES strings stand for the structures. The panel holds about 83,000 compounds, 20% with a hit somewhere; the sample as a whole holds those more often.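 Activity criterion: percent growth below 10, measured after cells in 96-well plates were exposed to a single compound concentration for 48 hours.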 Values without a mark were called inactive. Active and inactive are the calls of the source.

Consider `Oc1cncc(-c2ccc3ncnc(N4CCc5cc(F)c(Cl)cc54)c3c2)c1`, for which the growth is 41.9% in test [1]; 73.1% in test [2]; 69.6% in test [3]; 62.8% in [4]; 35.3% in test [5]; 51.7% in test [6]. Moreover, the growth was 61.4% in test [7] and 48.2% in [8].

`COc1ccc2[nH]cc(-c3cc4nc(-c5cn(C)c6ncc(Br)cc56)cc(N)n4n3)c2c1`: the growth in test [1] is -62.7% (active); in [2], -57.3% (active); in test [3], -61.6% (active); in test [4], -74.4% (active); in [5] it was -59.7% (active); in test [6] it was -95% (active). In addition, in test [7], the growth was -49.8% (active).

Turning to `C/C(=N\Nc1ccc(S(N)(=O)=O)cc1)c1cnn(-c2cc(=O)[nH]c3ccc(Br)cc23)c1C`, the growth in test [1] was 17.5%; in test [2], 37.7%; in test [3] it was 4.39% (active); in test [4], 75.7%; in test [5], 23.1%; in test [6], 73.4%. The figures for the growth in test [7] and in test [8] were 53.7% and -10.8% (active), respectively.

For the compound `Cc1cn(-c2cc(NC(=O)c3ccc(C)c(-n4cc(-c5cnc6cccnn56)nn4)c3)cc(C(F)(F)F)c2)cn1`, the growth in [1] is 94.6%; in [2], 158%; in test [3], 57.7%; in test [4], 84.9%; in test [5], 98.6%; in test [6] it was 82.2%. Besides, the results for the growth in test [7] and in test [8] were 54.9% and 99.1%, respectively.

For `Cn1cc(-c2cc(N)n3nc(-c4c[nH]c5ccccc45)cc3n2)c2cc(Br)ccc21`, the growth in test [1] is -82.7% (active); in [2], -58% (active); in test [3], -79% (active); in [4] it was -84.3% (active); in [5], -73.9% (active); in [9], -77.7% (active). For the same compound, the figures for the growth in test [7] and in test [8] were -79.3% (active) and -80.8% (active), respectively.

`Cn1cc(-c2cc(N)n3nc(-c4c[nH]c5ccc(Cl)cc45)cc3n2)c2cc(Br)cnc21`: the growth was -50% (active) in [1]; -16.1% (active) in test [2]; -80.8% (active) in test [3]; -79.1% (active) in test [4]; -59.8% (active) in [5]; -99% (active) in test [6]. Further, the results for the growth in test [7] and in test [8] were -68.8% (active) and -93.6% (active), respectively.

Turning to `CCOC(=O)/C(F)=C/C1CC1CCc1ccc(OCC)cc1` (stereo not given), the growth in [1] was 74.7%; in test [2] it was 106%; in [3], 99%; in test [4] it was 92%; in test [5], 85.7%; in test [6] it was 90.5%. The growth in test [7] was 83.9%.

Turning to `COc1ccc2c(c1)C(Sc1ccc(Br)cc1)c1c(nc(N)c(C#N)c1N)O2` (stereo not given), the growth in test [1] is 80.3%; in [2], 56.1%; in test [3] it was 88%; in [4], 80.1%; in test [5], 61.9%; in test [6] it was 111%. Moreover, the growth in test [7] is 74.7%; in test [8], 97.1%.

Take `COc1ccc2oc(=O)c(-c3csc(N/N=C(\C)c4cc(OC)c(OC)c(OC)c4)n3)cc2c1`: the growth in test [1] is 65.7%; in [2], 39%; in [3] it was 99.2%; in test [4], 108%; in [5], 79.8%; in [6], 112%. Also, the growth was 87.6% in [7] and 79.9% in test [8].

On to `C[C@H]1[C@@H](CC(=O)N[C@@H](Cc2coc3ccccc23)B(O)O)O[C@@H]2OC3(C)CC[C@H]4[C@H](C)CC[C@@H]1[C@@]24O3`, for which the growth is 27.1% in test [1]; -72.8% (active) in test [2]; -75.8% (active) in test [3]; 3.32% (active) in test [4]; 24.4% in test [5]; -83.1% (active) in [6]. Also, the growth is 0.198% (active) in test [7] and -49.6% (active) in test [8].

`N#CC1=C(c2ccco2)Nc2c(c(-c3ccccc3)nn2-c2ccccc2)C12C(=O)Nc1ccc(Cl)cc12` (stereo not given): the growth is 26.6% in [1]; 15.4% in test [2]; 53.7% in test [3]; 15.9% in test [4]; 21.3% in test [5]; 64.8% in test [6]. Also, the results for the growth in [7] and in [8] were 52.1% and 42.3%, respectively.

Turning to `Cn1cc(Nc2ncnc(-c3ccc(N4CCCC4)c(C#N)c3)n2)cn1`, the growth is 84.9% in test [1]; 76.1% in [2]; 8.16% (active) in test [3]; 57.6% in [4]; 66.5% in [5]; 51.2% in test [9]. Further, the figures for the growth in test [7] and in test [8] were 55.2% and 16.7%, respectively.

Regarding `CC(C)C[C@H](NC(=O)[C@@H]1CCCCCCCCCCC(=O)N[C@@H](CC(=O)N2CCC[C@@H]2C2CCCC2)C(=O)N1)B(O)O`, the growth in test [1] was -20% (active); in test [2] it was -79.2% (active); in test [3], -57.3% (active); in test [4] it was 4.22% (active); in test [5], -28.2% (active); in test [6], -100% (active). The growth in test [7] is -35.7% (active); in [8], -70.6% (active).

As for `COc1ccc(C(=O)NNC(=O)CSc2nc3sc4c(c3c(=O)n2-c2ccc(Cl)cc2)CCCC4)cc1`, the growth in test [1] is 72.5%; in [2], 34.5%; in test [3], 93.4%; in test [4] it was 88%; in test [5] it was 63.5%; in test [6], 111%. Besides, the results for the growth in test [7] and in [8] were 98% and 88.3%, respectively.
